The source holds several records for some structures; these can differ, active in one and inactive in another. Active and inactive are the calls of the source. Rule for the calls: active = hit-call score of the fitted dose curve at least 0.9, where 1 is the maximum; inactive = score below 0.9.

Common to all, as to settings: primary human HUVEC with PBMC; actives raise or lower the signal
Read-out in test [1]: Interleukin-1 alpha (IL1a), IL1A (gene 3552)
Description: BSK_LPS_IL1a: BioMAP Diversity Plus: LPS Assay for Interleukin-1 alpha (IL1a) Biomarker Activity (AID 2283080). In outline: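 Human umbilical vein endothelial cells co-cultured with peripheral blood mononuclear cells were LPS-stimulated and exposed to test chemicals for 24 h. IL-1 alpha was quantified by ELISA, with bidirectional curve fitting against DMSO as the negative control and baseline.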

Read-out in test [2]: Monocyte Chemoattractant Protein-1 (MCP1), CCL2 (gene 6347)
Description: BSK_LPS_MCP1: BioMAP Diversity Plus: LPS Assay for Monocyte Chemoattractant Protein-1 (MCP1) Biomarker Activity (AID 2283081).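 For AC50: secreted MCP-1 protein quantified by ELISA in culture supernatant.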 A digest of the protocol:
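HUVEC plus PBMC co-culture (human primary cells, LPS system) exposed to test chemical for 24 h; MCP-1 measured by ELISA. Bidirectional curve fitting against DMSO baseline; parallel SRB total-protein staining flags overt cytotoxicity.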

Test [3] in a line: BSK_LPS_PGE2: BioMAP Diversity Plus: LPS Assay for Prostaglandin E2 (PGE2) Biomarker Activity (AID 2283082).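 For AC50: secreted prostaglandin E2 measured by ELISA in LPS-stimulated co-culture.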 In outline:
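Compounds were added to the LPS co-culture of endothelium and PBMC, and PGE2 was measured by ELISA after 24 h. Responses in either direction were fitted with DMSO as baseline.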

Read-out in test [4]: Macrophage colony-stimulating factor (MCSF), CSF1 (gene 1435)
Briefly: BSK_LPS_MCSF: BioMAP Diversity Plus: LPS Assay for Macrophage colony-stimulating factor (MCSF) Biomarker Activity (AID 2283083). In outline: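 Human umbilical vein endothelial cells co-cultured with peripheral blood mononuclear cells were exposed to compound for 24 h. M-CSF levels were measured by ELISA, and bidirectional curve fitting used DMSO as the negative control and baseline.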

Read-out in test [5]: Tissue Factor, F3 (gene 2152)
Description: BSK_LPS_TissueFactor: BioMAP Diversity Plus: LPS Assay for Tissue Factor Biomarker Activity (AID 2283084). A digest of the protocol:
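Human umbilical vein endothelial cells co-cultured with peripheral blood mononuclear cells were dosed and stimulated with LPS. Cell-surface CD142 was quantified by ELISA at 24 h. Activity was fitted bidirectionally against DMSO baseline.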

Read-out in test [6]: Tumor necrosis factor (Homo sapiens) (UniProt P01375)
Description: BSK_LPS_TNFa: BioMAP Diversity Plus: LPS Assay for Tumour Necrosis Factor alpha (TNFa) Biomarker Activity (AID 2283085).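 For AC50: TNFa protein level quantified by ELISA in the co-culture.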 A digest of the protocol:
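Cells (umbilical vein endothelium plus peripheral blood mononuclear cells) were dosed with chemical, incubated 24 h, then TNFa was quantified by ELISA; values derive from bidirectional fitting with DMSO as baseline.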

Read-out in test [7]: Vascular cell adhesion molecule 1 (VCAM1), VCAM1 (gene 7412)
Briefly: BSK_LPS_VCAM1: BioMAP Diversity Plus: LPS Assay for Vascular cell adhesion molecule 1 (VCAM1) Biomarker Activity (AID 2283086). A digest of the protocol:
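Cells are dosed in an LPS-stimulated endothelial/mononuclear co-culture and, after 24 h, VCAM-1 is quantified by ELISA. Activity in either direction is fitted relative to the DMSO negative control.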

Read-out in a further test: CD38, CD38 (gene 952)
Briefly: BSK_SAg_CD38: BioMAP Diversity Plus: SAg Assay for CD38 Biomarker Activity (AID 2283087). In outline:
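CD38 quantified by ELISA (fluorescence) in a superantigen-activated endothelial cell–PBMC co-culture at 24 h post-dose. Activity fitted in both directions relative to DMSO; parallel SRB and Alamar Blue cytotoxicity read-outs.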

Read-out in another test: CD40, CD40 (gene 958)
Briefly: BSK_SAg_CD40: BioMAP Diversity Plus: SAg Assay for CD40 Biomarker Activity (AID 2283088). A digest of the protocol:
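Human umbilical vein endothelial cells co-cultured with PBMC; CD40 levels measured by ELISA with fluorescence read-out 24 h after chemical dosing. Gain or loss of signal fitted bidirectionally against DMSO baseline.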

Read-out in a further test: CD69, CD69 (gene 969)
Description: BSK_SAg_CD69: BioMAP Diversity Plus: SAg Assay for CD69 Biomarker Activity (AID 2283089).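 For AC50: cell surface CD69 protein quantified by ELISA with fluorescence detection.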 In outline:
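Values derive from bidirectional fitting relative to DMSO vehicle. Cells: umbilical vein endothelium plus peripheral blood mononuclear cells, treated 24 h before fluorescent ELISA for CD69.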

Sequence of Tumor necrosis factor (Homo sapiens) (P01375 whole entry, looked up): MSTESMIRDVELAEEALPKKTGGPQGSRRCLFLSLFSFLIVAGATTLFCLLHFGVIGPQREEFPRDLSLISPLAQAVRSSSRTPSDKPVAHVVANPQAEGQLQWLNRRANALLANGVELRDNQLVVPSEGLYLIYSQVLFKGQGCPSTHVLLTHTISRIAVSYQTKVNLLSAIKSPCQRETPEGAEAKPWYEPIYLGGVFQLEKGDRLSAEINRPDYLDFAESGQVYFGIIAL

Take `S=C1NCCN1`: the outcome in test [1], in test [2], in test [3], in test [4], in [5] and in test [6] was inactive. For the same molecule, the outcome in test [7] was “inactive”; in the test with CD38, CD38 (gene 952), “inactive”; with CD40, CD40 (gene 958), “inactive”; with CD69, CD69 (gene 969), “inactive”.
For the molecule `Cc1nn(-c2cc(NS(C)(=O)=O)c(Cl)cc2Cl)c(=O)n1C(F)F`, the outcome in [1], in test [2], in test [3], in [4], in test [5] and in test [6] was inactive. Besides, the outcome was “inactive” in [7]; “inactive” with CD38, CD38 (gene 952); “inactive” with CD40, CD40 (gene 958); “inactive” with CD69, CD69 (gene 969).
For `Cc1cc(C2CC2)nc(Nc2ccccc2)n1`, the outcome in test [1] is “inactive”; in test [2], “inactive”; in test [5], “inactive”; in test [6], “inactive”; with CD38, CD38 (gene 952) it was “inactive”. Further, the AC50 in test [3] is 7.61 µM (active); in [4], 20.3 µM (active); in [7] it was 15.7 µM (active); with CD40, CD40 (gene 958) it was 16.2 µM (active); in the test with CD69, CD69 (gene 969), 28.2 µM (active).
For the molecule `CCOP(=O)(NC(C)C)Oc1ccc(SC)c(C)c1` (stereo unspecified), the result in test [1], in test [2], in test [3], in test [4], in test [5] and in test [6] was inactive. The outcome was “inactive” in [7]; “inactive” with CD40, CD40 (gene 958); “inactive” in the test with CD69, CD69 (gene 969).
Consider `CCOP(=S)(OCC)OC(Cl)C(Cl)(Cl)Cl` (stereo unspecified), for which the outcome in test [1] is “inactive”; in test [2], “inactive”; in test [4], “inactive”; in test [5], “inactive”; in [7], “inactive”; in the test with CD40, CD40 (gene 958), “inactive”. Moreover, the AC50 in [3] is 5.51 µM (active); in [6] it was 32.8 µM (active); in the test with CD38, CD38 (gene 952) it was 30.8 µM (active); in the test with CD69, CD69 (gene 969), 28.6 µM (active).
For the molecule `CN1COCN(Cc2cnc(Cl)s2)C1=N[N+](=O)[O-]`, the outcome in test [1], in test [2], in test [3], in test [4], in test [5] and in [6] was inactive. Besides, the outcome in [7] was “inactive”; in the test with CD38, CD38 (gene 952) it was “inactive”; with CD69, CD69 (gene 969), “inactive”. In addition, in the test with CD40, CD40 (gene 958), the AC50 is 3.79 µM (active).
Regarding `CCOP(=O)(OCC)Oc1cc(C)nc(C(C)C)n1`, the result in [1], in test [2], in test [3], in [4], in [5] and in test [6] was inactive. Besides, the outcome in [7] was “inactive”; with CD38, CD38 (gene 952) it was “inactive”; with CD40, CD40 (gene 958), “inactive”; with CD69, CD69 (gene 969), “inactive”.
For the molecule `CCC(CC)Nc1c([N+](=O)[O-])cc(C)c(C)c1[N+](=O)[O-]`, the AC50 in test [1] is 36.1 µM (active); in [2], 20 µM (active); in test [4], 18.9 µM (active); in [6], 26.4 µM (active); in test [7], 15 µM (active); with CD38, CD38 (gene 952) it was 28.5 µM (active). Also, the AC50 is 20 µM (active) with CD40, CD40 (gene 958) and 20 µM (active) with CD69, CD69 (gene 969). In addition, the outcome in [3] and in test [5] was inactive.
Take `CC(C)N(C(=O)SCC(Cl)=C(Cl)Cl)C(C)C`: the concentration at half-maximal activity (AC50) was 26.4 µM (active) in [1]; 31.7 µM (active) in test [2]; 34.7 µM (active) in test [3]; 29.5 µM (active) in test [4]; 30.1 µM (active) in test [5]; 32.3 µM (active) in test [6]. Moreover, the AC50 was 29.8 µM (active) in [7]; 31.3 µM (active) with CD38, CD38 (gene 952); 30.9 µM (active) in the test with CD40, CD40 (gene 958); 36.6 µM (active) with CD69, CD69 (gene 969).
As to `CC(C1CC1)C(O)(Cn1cncn1)c1ccc(Cl)cc1` (stereo unspecified), the result in test [1], in [2], in test [3], in test [4], in [5] and in test [7] was inactive. Besides, the outcome with CD38, CD38 (gene 952) is “inactive”; with CD40, CD40 (gene 958) it was “inactive”; with CD69, CD69 (gene 969), “inactive”. The half-maximal activity concentration (AC50) in test [6] was 4.36 µM (active).
Take `O=C(O)c1cc(Oc2ccc(C(F)(F)F)cc2Cl)ccc1[N+](=O)[O-]`: the outcome in test [1], in [2], in [4], in test [5], in test [6] and in test [7] was inactive. In addition, the outcome is “inactive” with CD38, CD38 (gene 952); “inactive” in the test with CD40, CD40 (gene 958); “inactive” with CD69, CD69 (gene 969). In [3], the AC50 is 16.4 µM (active).
For `COc1cc(OC)nc(Sc2cccc(Cl)c2C(=O)O)n1`, the result in [1], in [2], in test [3], in test [4], in test [5] and in test [6] was inactive. Also, the outcome in test [7] is “inactive”; with CD38, CD38 (gene 952) it was “inactive”; with CD40, CD40 (gene 958), “inactive”; with CD69, CD69 (gene 969), “inactive”.
As to `Nc1nc(N)nc(NC2CC2)n1`, the result in test [1], in [2], in [3], in [4], in [5] and in test [6] was inactive. In addition, the outcome is “inactive” in test [7]; “inactive” in the test with CD38, CD38 (gene 952); “inactive” with CD40, CD40 (gene 958); “inactive” with CD69, CD69 (gene 969).
Turning to `CSc1nnc(C(C)(C)C)c(=O)n1N`, the outcome in test [1], in [2], in [3], in [4], in test [5] and in test [6] was inactive. In addition, the outcome in test [7] is “inactive”; with CD38, CD38 (gene 952) it was “inactive”; in the test with CD40, CD40 (gene 958) it was “inactive”; in the test with CD69, CD69 (gene 969), “inactive”.
Regarding `CCCCSP(=O)(SCCCC)SCCCC`, the outcome was “inactive” in test [1]; “inactive” in [4]; “inactive” in [5]; “inactive” with CD40, CD40 (gene 958). Also, the AC50 is 20 µM (active) in test [2]; 29.7 µM (active) in test [3]; 32.5 µM (active) in test [6]; 31.1 µM (active) in test [7]; 20 µM (active) in the test with CD38, CD38 (gene 952); 31.5 µM (active) with CD69, CD69 (gene 969).
As for `CNC(=O)ON=C(C)SC`, the outcome in [1], in test [2], in test [4], in test [5], in test [6] and in test [7] was inactive. Besides, the outcome was “inactive” with CD38, CD38 (gene 952); “inactive” with CD40, CD40 (gene 958); “inactive” with CD69, CD69 (gene 969). For the same molecule, the AC50 in test [3] was 0.564 µM (active).
As for `CN(C)[C@@H]1C(=O)C(C(N)=O)=C(O)[C@@]2(O)C(=O)C3=C(O)c4c(O)cccc4[C@@](C)(O)[C@H]3[C@H](O)[C@@H]12`, the result in test [1], in test [2], in test [3], in test [4], in test [5] and in test [6] was inactive. For the same molecule, the outcome is “inactive” in [7]; “inactive” in the test with CD38, CD38 (gene 952); “inactive” with CD40, CD40 (gene 958); “inactive” with CD69, CD69 (gene 969). Further, the AC50 in [6] is 14.7 µM (active); with CD69, CD69 (gene 969) it was 5.09 µM (active).

In general, AC50 refers to the concentration giving half of the maximal activity seen.

These data come from PubChem BioAssay (EPA / NIEHS).
